About 3,000 (1%) of roughly 290,000 compounds were called active. No stated cut-off is given here; in the data, active means inhibition mostly above about 36% (no sharp cut-off); inactive means mostly below about 34%. For the sample, actives were picked, then their nearest neighbours and some compounds at random.

The nature of the assay: inhibition of NOD1-driven NF-kB reporter – cell-based, luminescence, uHTS, primary screen (AID 1578).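 Further: HEK-293T reporter cells stimulated with the NOD1 agonist gamma-tri-DAP.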 Conditions: NOD1-driven NF-kB luciferase reporter cells, at 4 µM, hits give high values. Background: In a reporter assay the amount or activity of a reporter protein is the signal.
Consider `CN(C)c1nc(C(F)(F)F)cc(=O)[nH]1`, for which the inhibition is -21.2% (inactive). Consider `O=C(NNS(=O)(=O)c1ccc(F)cc1)C1CC(c2cccnc2)=NO1` (stereo unspecified), for which the inhibition was 51% (active). In the case of `O=C(c1ccc(F)cc1)N1CCN(C2=NS(=O)(=O)c3ccccc32)CC1`, the inhibition was -41.6% (inactive). For `COc1cc(/C=N/Nc2nc(-c3ccc(S(=O)(=O)N(C)C)cc3)cs2)ccc1O`, the inhibition was 31.8% (active). In the case of `C=C1C(=O)C=C[C@]2(C)C[C@@H]3OC(=O)[C@](C)(O)[C@H]3C[C@@H]12`, the inhibition was 33.2% (active).

Regarding `Cc1ccc(NC(=O)CCOc2ccccc2)cc1`, the inhibition was -12.7% (inactive). As for `CC1CCCC(C)N1C(=O)Cn1nnc(-c2ccc([N+](=O)[O-])cc2)n1` (stereo unspecified), the inhibition was -36.1% (inactive).

`CCN1C=CC(=C2C(=O)c3ccccc3C2=O)C=C1`: the inhibition was 90.4% (active). The result for `CC1(C)C2C(Cl)(Cl)C2(C)c2ccccc2N1C=O` (stereo unspecified) reads -3.3% (inactive); that for `CC(=O)Nc1ccc(Nc2nc(-c3sc(NC(C)=O)nc3C)cs2)cc1`, 32.9% (inactive); that for `N#Cc1c(Sc2ncc(C(F)(F)F)cc2Cl)nsc1C/C=N\OCc1c(F)cccc1Cl`, 23.5% (inactive). Turning to `Cc1c(C(C)C)c(=O)n(-c2ccc(S(=O)(=O)NC3CC3)cc2)n1C`, the inhibition was -14.8% (inactive). Consider `O=C(Cn1c(=O)c2sccc2n(Cc2ccc([N+](=O)[O-])cc2)c1=O)NCCc1ccccc1`, for which the inhibition was -16.6% (inactive).

Consider `COC(=O)c1sc(SC)c(S(=O)(=O)C(C)C)c1N/N=C(\C#N)C(=O)c1ccccc1`, for which the inhibition is -8.9% (inactive).

Take `Oc1[nH]c2ccccc2c1N=Nc1cccc(Cl)c1`: the inhibition was -10.3% (inactive). As for `Cc1cccc(Nc2nc(N)nc(CN3CCN(C)CC3)n2)c1`, the inhibition is -6.7% (inactive). Turning to `COc1ccc(-c2cc(C3CC3)nc3sc(C#N)c(N)c23)cc1`, the inhibition is 7.9% (inactive).

As for `O=C(Nc1ccc2oc(-c3ccncc3)nc2c1)c1ccc([N+](=O)[O-])o1`, the inhibition was 22.8% (inactive). On to `N#Cc1cccc(-n2c(-c3ccccc3)nnc2-c2ccccc2)c1C#N`, for which the inhibition was 11.5% (inactive).

As to `O=C(N1CCN(c2ccccn2)CC1)C(Cl)(Cl)Cl`, the inhibition is 32.8% (inactive). In the case of `COC(=O)COc1ccc2c(-c3ccc(OC)cc3)cc(=O)oc2c1`, the inhibition is 1.6% (inactive). Under `COCCn1c(C)cc(C2=NNC(=NC(C)(C)C)SC2)c1C` stands -27.4% (inactive); under `O=C(CCCCCn1c(=S)[nH]c2ccc(N3CCOCC3)cc2c1=O)NCc1ccccc1`, 2.3% (inactive); under `COc1ccccc1-c1cc(-c2ccccc2)nc(=O)[nH]1`, -2.4% (inactive). Regarding `COc1cc(/C=N/Nc2ccccn2)ccc1O`, the inhibition is 7.2% (inactive). On to `Cc1cc(C)nc(NC(=O)/C=C/c2ccc(Cl)cc2Cl)c1`, for which the inhibition was -58% (inactive). As for `COc1ccc(C2=NN(S(C)(=O)=O)C(c3cccs3)C2)cc1` (stereo unspecified), the inhibition was -16.2% (inactive). As to `CC(C)OC(=O)CC(=O)CSc1nc2c(cc1C#N)CCCCC2`, the inhibition was -26.3% (inactive). Under `O=C(Nc1ccc(Br)cc1)c1cc(-c2ccc3c(c2)OCO3)on1` stands -33.8% (inactive). Under `O=C(CCCN1C(=O)/C(=C/c2cccs2)SC1=S)Nc1ccccc1O` stands -2% (inactive); under `CC1CCc2nc(/C(C#N)=C/c3cccnc3)sc2C1` (stereo unspecified), -52.3% (inactive). Turning to `C=C(C)[C@@H]1CCC2(C(=O)O)CC[C@]3(C)[C@H](CC[C@@H]4[C@@]5(C)CCC(=O)C(C)(C)[C@@H]5CC[C@]43C)[C@@H]12` (stereo partly specified), the inhibition is 48.4% (inactive). Consider `Oc1ccccc1/C=N/Nc1cccc2cccnc12`, for which the inhibition is -47.2% (inactive). Consider `COC(=O)c1cc(-c2ccccc2)sc1NC(=O)c1cc(C)on1`, for which the inhibition is -4.3% (inactive). Consider `O=C(CCl)NCc1cc(-c2ccc(Cl)cc2)no1`, for which the inhibition was 87.7% (active).

As for `CC1=C/C(=N\NC(=S)Nc2cccnc2)CC(C)(C)C1`, the inhibition is 43.4% (active). For `COCCc1nnc(NC(=O)C23CC4CC(CC(C4)C2)C3)s1`, the inhibition was -34.2% (inactive). The result for `COc1ccc(NC(=O)c2cc(-c3cc(OC)c(OC)c(OC)c3)nc3ccccc23)cc1OC` reads 43.8% (inactive).

In the case of `O=C(Nc1ccc2c(c1)OCO2)Nc1ccc2c(c1)OCO2`, the inhibition is -34.2% (inactive).

Regarding `O=C(c1ccc(Cl)cc1)C1CCCN(Cc2ccc(Oc3ncccn3)cc2)C1` (stereo unspecified), the inhibition is 19.6% (inactive).

As to `Cc1nnc(NC(=O)c2c(-c3ccccc3)noc2C)s1`, the inhibition is -0.4% (inactive). For the molecule `O=C(O)c1cccc(N/N=C/c2ccc(-c3ccccc3)cc2)c1`, the inhibition was 3.6% (inactive). As to `Clc1cccc(-c2nc(-c3ccccn3)no2)c1`, the inhibition was -17.2% (inactive). In the case of `Cc1cc(C)c(S(=O)(=O)N2CCOCC2)c(C)c1N(C)S(=O)(=O)c1ccccc1`, the inhibition was -19.6% (inactive). In the case of `CCCc1nc2ccccc2c(C(=O)OCC(=O)Nc2cccc(S(=O)(=O)N3CCOCC3)c2)c1CC`, the inhibition was 25.8% (inactive).

With `CCCCS(=O)(=O)/C=C\C1C2C=CC(C2)C1S(=O)(=O)CCCC` (stereo unspecified), the inhibition is 6.2% (inactive).

Consider `CN(C)c1c(F)cc(C(=O)NC(=O)NCc2cccnc2)cc1F`, for which the inhibition is -15% (inactive). Under `Cc1ccccc1C(=O)N1CCN(c2ccc(NC(=O)c3ccc4c(c3)OCO4)cc2)CC1` stands 3% (inactive).

As to `O=C(CCn1nc(-c2ccccc2)ccc1=O)N1CCN(c2ccccn2)CC1`, the inhibition is -14.7% (inactive). The result for `O=S(=O)(c1ccc(F)c(F)c1F)N1CCN(C(=S)NC2CC3CCC2C3)CC1` (stereo unspecified) reads -22.5% (inactive). With `CCC1Oc2ccc(C)cc2N(CC(=O)N(Cc2cccnc2)Cc2cccc(F)c2)C1=O` (stereo unspecified), the inhibition is 34.6% (active).

For the molecule `O=C(O)c1ccc2c(=O)n3c(nc2c1)/C(=C/c1ccc(C(F)(F)F)cc1)CC3`, the inhibition was 1.9% (inactive). As for `COc1cc2ncnc(NCc3cccc(Cl)c3)c2cc1OC`, the inhibition was 44.2% (inactive). For the molecule `Cc1ccc(S(=O)(=O)c2c(C)cc(C)[nH]c2=O)cc1`, the inhibition was -7.8% (inactive).

With `Cc1ccc(N=Nc2c(N)[nH]n3c(=O)cc(-c4ccccc4)nc23)cc1`, the inhibition was 76% (active). Regarding `CN(CCCC(=O)N1CCCC(C(N)=O)C1)S(=O)(=O)c1ccc(F)cc1` (stereo unspecified), the inhibition is -19.1% (inactive). As to `CCCCN(C(=O)CCC(=O)Nc1cc(C)on1)C(C(=O)NC1CCCC1)c1ccccc1OCC` (stereo unspecified), the inhibition is -32.8% (inactive). In the case of `Cc1nc(SCc2ccc(O)c([N+](=O)[O-])c2)c([N+](=O)[O-])[nH]1`, the inhibition is -13.5% (inactive). On to `CN(Cc1ccccc1)S(=O)(=O)c1ccc(Cl)c(C(=O)NCc2ccc3c(c2)OCO3)c1`, for which the inhibition is -8.3% (inactive). As for `O=C(CSc1nnc(Cc2ccccc2)o1)NC1CCCCC1`, the inhibition is -2.8% (inactive). Consider `CN1C(=O)/C(=C\c2ccccc2)Sc2ccc(C(=O)N3CCN(c4ccccn4)CC3)cc21`, for which the inhibition is 46.8% (inactive).

The term inhibition denotes the drop in the measured response relative to a control, in per cent.

For the origin of these results see PubChem BioAssay AID1578 (Sanford-Burnham Center for Chemical Genomics, 2009).
